# An excerpt weighted towards active compounds, which were near 0.87% of everything screened.
# TDP1 inh – blocks human tyrosyl-DNA phosphodiesterase 1 | Q9NUW8 | recombinant TDP1, AlphaScreen DNA substrate cleavage | Potency, µM (series often up to 130 µM), most hits filed as inhibitors | actives 0.28% (n = 350,000); also: nearly all actives have a fitted effect of over 40% in size
#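 AlphaScreen read-out: signal falls as enzyme removes the 3' tyrosine-FITC from a 5'-biotinylated DNA oligo (15 nM, 5 min, RT). Enzyme was E. coli-made recombinant Tdp1 at 1 nM, exposed to compound for 15 min beforehand; beads 10 ug/ml, 10 min.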
# RECQ1 inh-1 – RECQ1 (human) helicase inhibition; P46063; RECQ1 DNA unwinding, red fluorescence kinetic read; Potency, µM (doses to about 57.3 µM), hits mostly inhibitors; actives 0.54% (n = 240,000); AID 2549; also: nearly all actives have a fitted effect of over 30% in size
#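 50 nM RECQ1T1 preincubated 15 min with compound in Tris pH 8.0 buffer with MgCl2, DTT, Tween-20 and 2.5 ug/ml poly(dI-dC); started with 200 nM TAMRA/BHQ-2 forked duplex and 2 mM ATP. Unwinding read as fluorescence (525/598 nm), two reads 2 h apart.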
# APE1 inh – APE1 (human) endonuclease inhibition; P27695; recombinant APE1, TAMRA/BHQ-2 abasic DNA cleavage fluorescence; Potency, µM (series often up to 65.8 µM), hits mostly inhibitors; actives 0.35% (n = 350,000); also: nearly all actives have a fitted effect of over 55% in size
# Target sequence (P27695 whole entry, looked up): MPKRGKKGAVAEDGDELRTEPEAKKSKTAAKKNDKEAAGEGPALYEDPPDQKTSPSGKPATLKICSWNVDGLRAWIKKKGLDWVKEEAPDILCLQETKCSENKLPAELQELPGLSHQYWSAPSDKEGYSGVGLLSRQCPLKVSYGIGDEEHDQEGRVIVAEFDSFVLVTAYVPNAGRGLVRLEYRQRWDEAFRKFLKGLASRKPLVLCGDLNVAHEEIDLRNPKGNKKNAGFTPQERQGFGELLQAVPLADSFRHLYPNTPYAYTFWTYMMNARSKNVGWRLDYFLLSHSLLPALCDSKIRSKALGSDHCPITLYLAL
#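 0.75 nM APE1 + cpd, 15 min RT; start w/ 50 nM TAMRA/BHQ-2 THF-abasic dsDNA; kinetic fluor 525/598 nm ×3 reads @60 s; Δ(read3−read1); normalized to DMSO and NSC13755 control wells.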
# BLM helicase inh – blocks DNA unwinding by human BLM helicase. recombinant BLM DNA unwinding, fluorescence dequenching. Potency, µM (doses to about 56.1 µM), most hits filed as inhibitors. actives 0.2% (n = 350,000). AID 2528; also: nearly all actives have a fitted effect of over 35% in size
# GCN5L2 inh – blocks human GCN5L2 histone acetyltransferase | Q92830 | GCN5L2 HAT assay, ThioGlo1 CoA-SH fluorescence | Potency, µM (doses to about 58.9 µM), most hits filed as inhibitors | actives 0.21% (n = 390,000) | AID 504327
#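 Free CoA generated was detected with ThioGlo1 (50uM) fluorescence at Ex340nm/Em540nm, read immediately and after 20 min at room temperature. Enzyme, 20 nM in HEPES pH 7.5 buffer, saw compounds 15 min before adding 75uM H3(1-25) peptide and 70uM acetyl-CoA.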
# RGS4 inhibitor – human RGS4 inhibition | Transcreener GDP fluorescence polarization, RGS4-accelerated GTP hydrolysis | Potency, µM (titrated, usually from 114 µM), usual class: inhibitors | actives 0.039% (n = 390,000); also: nearly all actives have a fitted effect of over 75% in size
# Target sequence (P49798 whole entry, looked up): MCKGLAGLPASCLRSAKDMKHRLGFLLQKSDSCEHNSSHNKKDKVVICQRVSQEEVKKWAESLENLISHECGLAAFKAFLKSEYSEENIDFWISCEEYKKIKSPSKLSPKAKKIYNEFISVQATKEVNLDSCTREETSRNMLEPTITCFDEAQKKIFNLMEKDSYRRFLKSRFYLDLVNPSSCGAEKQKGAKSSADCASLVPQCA
#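 MLSMR compounds (23 nl, pin-transferred) preincubated 10 min at room temperature with a 500nM (2x) first reagent, then RGS4 at 900nM (2x) plus Transcreener GDP mix added; fluorescence polarization (620/688 nm) read before and after 90 min at 30 °C.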
# RECQ1 conf – confirmation of human RECQ1 helicase inhibitors | AID 2708 | RECQ1 helicase DNA unwinding, fluorescence | actives 28% (n = 610) | Potency, µM (titrated, usually from 229 µM), most hits filed as inhibitors | shares compounds with RECQ1 inh-1; also: nearly all actives have a fitted effect of over 45% in size
# RECQ1 ADP FP – ADP displacement flagged in RECQ1 inhibitor counter-screen. ADP fluorescence polarization displacement counterscreen. AID 2711. Potency, µM (titrated, usually from 228 µM), usual class: inhibitors. actives 27% (n = 530). shares compounds with RECQ1 inh-1; also: nearly all actives have a fitted effect of over 45% in size
# RECQ1 inh-2 – blocks human RECQ1 DNA unwinding | shares compounds with RECQ1 inh-1 | recombinant RECQ1 DNA unwinding, red fluorescence | Potency, µM (doses to about 119 µM), actives largely listed as inhibitors | actives 15% (n = 1,100); also: nearly all actives have a fitted effect of over 50% in size
# Hits are given with their value; - = inactive; ? = inconclusive; . = no result given; [ ] = another dose, or the depositor's remark. Calls follow the shape of the dose curve; as a rule, active = well fitted curve in the direction sought with a large enough effect; inconclusive = small, poorly fitted or top-dose-only effect, or another doubt; inactive = no such curve, though single readings can be large; an effect the other way counts as inactive or inconclusive.
SMILES,TDP1 inh,RECQ1 inh-1,APE1 inh,BLM helicase inh,GCN5L2 inh,RGS4 inhibitor,RECQ1 conf,RECQ1 ADP FP,RECQ1 inh-2
C=CCn1c(COc2ccc(F)cc2)nnc1SCC(=O)NC(=O)NCc1ccco1,-,?,?,-,-,-,.,.,?
CN(C)c1ccc(/C=C/C=C2/SC(=S)N(c3ccccc3)C2=O)cc1,-,1.41µM,-,-,-,-,3.55µM,?,.
CCc1ccccc1SCc1noc(C(=O)NCC2CCCO2)c1C(=O)O (stereo not drawn),-,-,-,-,-,-,.,.,.
CCOC(=O)Cc1cc(=O)n2[nH]c(C)c(-c3ccccc3)c2n1,-,35.5µM,-,-,-,?,.,.,-
CCOC(=O)N1CCN(C(=O)CN2C(=O)/C(=C\c3cccc(OC)c3)SC2=S)CC1,-,.,.,.,.,-,.,.,.
CCNc1ccc(Br)cc(C(=O)/C=C/c2ccc3c(c2)OCO3)c1=O,-,?,?,-,-,-,.,.,?
CN1/C(=C\C(=O)COC(=O)CNC(=O)c2ccccc2F)C(C)(C)c2ccccc21,-,-,-,-,-,-,.,.,.
Cc1ccc(Nc2ccc(N)cc2S(=O)(=O)O)cc1,-,?,?,-,-,-,.,.,-
COc1ccc(CC(=O)Nc2ccc(C(=O)NC(C)(C)C)cc2)cc1OC,-,-,-,-,-,-,.,.,.
COc1ccc2cc(C#N)c(SCC(=O)OCc3ccccc3)nc2c1,-,.,.,.,.,-,.,.,.
COc1ccc(NS(=O)(=O)c2ccc(O)c(NC(=O)c3cc4c(C)nn(-c5ccc(F)cc5)c4s3)c2)cc1,-,?,?,28.2µM,?,-,.,.,?
Cc1ccc(/C=C(/NC(=O)c2ccccc2)C(=O)NC(Cc2c[nH]c3ccccc23)C(=O)O)cc1 (stereo not drawn),.,.,-,-,-,-,.,.,.
Nc1cc(=O)[nH]c(SCC(=O)Nc2ccc3c(c2)CCC3)n1,-,?,?,-,-,-,.,.,-
O=C(O)c1cc(N/N=C/c2ccc(N3CCOCC3)s2)ccc1Cl,?,14.1µM,15.8µM,-,-,?,-,.,.
COc1ccc(-c2nc(-c3ccccc3)c(Nc3c(C)cccc3C)o2)cc1,-,-,-,-,.,.,.,.,.
O=C(CSC(=S)N1CCCC1)c1cc(Br)cc(Br)c1O,-,31.6µM,-,-,-,-,.,.,50.1µM
COc1ccc(S(=O)(=O)NCc2ccc3c(c2)cc(C)n3C)cc1,-,31.6µM,-,-,-,-,.,.,?
COc1ccc(C(=O)C2C(=O)C(=O)N(Cc3ccco3)C2c2cccs2)cc1 (stereo not drawn),-,.,.,.,.,-,.,.,.
O=C(NC1(O)C(=O)c2ccccc2C1=O)c1ccccc1,-,-,?,?,-,-,.,.,.
O=C1c2ccccc2C(=O)N1c1ccncc1,-,.,.,.,.,.,.,.,.
Cc1cccc(N=C2NC(=O)/C(=C/C=C/c3ccco3)S2)c1,-,35.5µM,?,?,-,-,.,.,?
COc1cc(/C=C(\C#N)c2nc3ccccc3[nH]2)cc(OC)c1O,-,?,?,-,-,-,.,.,56µM
c1csc(-c2nn3c(-c4ccncc4)nnc3s2)c1,-,-,-,-,-,.,.,.,.
CS(=O)(=O)c1ccc(-c2csc(N3CCC(C(N)=O)CC3)n2)cc1,.,.,-,.,.,.,.,.,.
O=C(O)CCCC(=O)N1CCc2cc(S(=O)(=O)NCc3ccccc3)ccc21,-,-,-,-,-,-,-,-,.
SMILES,TDP1 inh,RECQ1 inh-1,APE1 inh,BLM helicase inh,GCN5L2 inh,RGS4 inhibitor,RECQ1 conf,RECQ1 ADP FP,RECQ1 inh-2
Cc1ncsc1CCOC(=O)c1ccc(N2CCOCC2)c([N+](=O)[O-])c1,-,-,-,-,-,-,.,.,.
COc1ccccc1N1C(=O)CC(N2CCc3ccccc32)C1=O (stereo not drawn),-,?,?,-,-,-,.,.,-
CC(C)[C@H](O)CC[C@@H](C)C1CC[C@H]2C3CC=C4C[C@@H](O)CC[C@]4(C)C3CC[C@]12C (stereo partly drawn),-,-,-,.,-,-,.,.,.
CSc1ccccc1NC(=O)COC(=O)/C=C/c1ccco1,.,.,?,.,-,-,.,.,.
CC1(OC(=O)c2cnc3ccccc3n2)C(=O)C=C2C=C(C3CC3)OC=C2C1=O (stereo not drawn),-,12.6µM,-,-,.,.,.,.,-
O=[N+]([O-])c1ccc(Cc2ccc([N+](=O)[O-])cc2)cc1,.,.,.,.,.,-,.,.,.
O=C1NC(=Nc2ccc3ccccc3c2)S/C1=C/c1ccco1,-,?,?,17.8µM,?,-,.,.,?
O=C(Nc1ccc(NC(=O)c2cccs2)cc1)c1ccc(Br)o1,.,?,?,-,-,-,.,.,?
CCOC(=O)c1ccc(N2C(=O)c3n[nH]c(-c4ccco4)c3C2c2ccc(OCC)cc2)cc1 (stereo not drawn),-,.,.,-,-,-,.,.,.
Cc1cccc(NC(=O)c2cnn3c2NC(=C2CC2)C=C3C(F)F)n1,.,.,-,.,.,.,.,.,.
COc1cccc(C(=O)N(Cc2cc3cc(C)ccc3[nH]c2=O)C(C)C)c1,-,?,-,-,-,-,.,.,-
C=Cc1cc2c(s1)c1cnn(Cc3ccccc3F)c(=O)c1n2C,-,.,.,.,.,.,.,.,.
C=CCN=c1scc(-c2ccco2)n1/N=C/c1ccc(O)c(O)c1O,.,-,?,-,-,?,.,.,.
Cn1nnc(NC(=O)c2ccc3ccccc3c2)n1,-,-,-,-,-,-,.,.,.
O=C(O)c1cccc(N/N=C/c2cccs2)c1,-,-,-,-,-,-,.,.,.
O=C(CSc1nnc(-c2cccc(S(=O)(=O)N3CCCC3)c2)n1-c1ccccc1)Nc1ccccc1,.,.,-,.,.,.,.,.,.
CC[C@H](C)[C@H](NC(=O)[C@H](CO)NC(=O)[C@H](CC(C)C)NC(=O)[C@@H]1CCCN1C(=O)[C@@H]1CCCN1C(=O)[C@H](CC(=O)O)NC(=O)[C@@H](N)CC(=O)O)C(=O)N[C@@H](CC(=O)O)C(=O)N[C@@H](CC(C)C)C(=O)N[C@H](C(=O)N[C@@H](Cc1ccccc1)C(=O)N[C@@H](Cc1cnc[nH]1)C(=O)N[C@@H](CC(C)C)C(=O)N[C@@H](CC(C)C)C(=O)N[C@@H](CCCNC(=N)N)C(=O)N[C@H](C(=O)N[C@@H](CC(C)C)C(=O)N[C@@H](CC(C)C)C(=O)N[C@@H](CCC(=O)O)C(=O)N[C@@H](CC(C)C)C(=O)N[C@@H](C)C(=O)N[C@@H](CCCNC(=N)N)C(=O)N[C@H](C(=O)N[C@@H](CCC(N)=O)C(=O)N[C@@H](CO)C(=O)N[C@@H](CCC(N)=O)C(=O)N[C@@H](CCCNC(=N)N)C(=O)N[C@@H](CCC(=O)O)C(=O)N[C@@H](CCCNC(=N)N)C(=O)N[C@@H](C)C(=O)N[C@@H](CCC(=O)O)C(=O)N[C@@H](CCC(N)=O)C(=O)N[C@@H](CC(N)=O)C(=O)N[C@@H](CCCNC(=N)N)C(=O)N[C@H](C(=O)N[C@H](C(=O)N[C@@H](Cc1ccccc1)C(=O)N[C@@H](CC(=O)O)C(=O)N[C@@H](CO)C(=O)N[C@H](C(N)=O)C(C)C)[C@@H](C)CC)[C@@H](C)CC)[C@@H](C)O)[C@@H](C)O)[C@@H](C)O,-,-,-,-,-,.,.,.,.

# Compound activity: PubChem BioAssay, National Center for Advancing Translational Sciences (NCATS)
